# For some of these results: Potency and affinity values are given separately. The source made the active and inactive calls. Entries that show only a call come without a potency. Unless noted, how the calls were made is not given here.
# Assays:
# [1] = target: Calcium-dependent protein kinase 1 (Plasmodium falciparum (isolate 3D7)) (UniProt P62344); test: PfCDPK1 kinase inhibitors, biochemical, TCAMS library (AID 1159585; cut-off not given, nearly all actives have IC50 up to about 0.98 µM;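 further: inhibitors leave more ATP so luminescence rises with inhibition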); settings: recombinant PfCDPK1, Kinase-Glo ATP depletion luminescence
# Sequence of Calcium-dependent protein kinase 1 (Plasmodium falciparum (isolate 3D7)) (P62344 whole entry, looked up): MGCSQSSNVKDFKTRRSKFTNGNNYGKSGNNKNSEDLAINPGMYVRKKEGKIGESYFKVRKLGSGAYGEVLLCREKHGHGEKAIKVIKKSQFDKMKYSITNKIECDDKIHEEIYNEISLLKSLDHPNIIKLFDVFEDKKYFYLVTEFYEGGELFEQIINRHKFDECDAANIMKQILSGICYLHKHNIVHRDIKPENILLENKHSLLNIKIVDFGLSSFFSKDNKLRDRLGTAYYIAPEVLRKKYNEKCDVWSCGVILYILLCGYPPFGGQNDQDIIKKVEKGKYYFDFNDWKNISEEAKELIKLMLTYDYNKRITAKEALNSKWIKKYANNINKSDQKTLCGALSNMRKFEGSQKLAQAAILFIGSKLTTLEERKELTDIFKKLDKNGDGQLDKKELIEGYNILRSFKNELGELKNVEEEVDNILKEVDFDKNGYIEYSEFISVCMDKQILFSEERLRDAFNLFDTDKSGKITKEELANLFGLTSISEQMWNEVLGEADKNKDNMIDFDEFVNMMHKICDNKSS
# [2] = target: Plasmodium falciparum protein kinase 6 (PK6, PF3D7_1337100) (UniProt Q8IDW1); test: PfPK6 kinase inhibitors, biochemical, TCAMS library (AID 1159586); settings: recombinant PfPK6, Kinase-Glo ATP depletion luminescence
# Sequence of Plasmodium falciparum protein kinase 6 (PK6, PF3D7_1337100) (Q8IDW1 1-305): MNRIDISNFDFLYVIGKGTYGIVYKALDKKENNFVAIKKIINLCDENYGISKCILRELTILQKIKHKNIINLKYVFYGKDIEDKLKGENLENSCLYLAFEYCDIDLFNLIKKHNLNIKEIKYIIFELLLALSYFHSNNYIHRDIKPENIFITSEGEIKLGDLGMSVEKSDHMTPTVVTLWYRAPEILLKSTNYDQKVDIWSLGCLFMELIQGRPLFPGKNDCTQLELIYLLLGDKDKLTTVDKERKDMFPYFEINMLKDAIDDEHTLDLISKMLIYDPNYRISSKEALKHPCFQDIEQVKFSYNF
# [3] = target: Protein kinase 7 (PK7), Plasmodium falciparum 3D7 (PF3D7_0213400) (UniProt Q7YTF7); test: inhibition of Plasmodium PK7 catalytic activity – biochemical, TCAMS antimalarial set, Kinase-Glo luminescence (AID 1159587); settings: recombinant PfPK7, Kinase-Glo ATP depletion luminescence
# Sequence of Protein kinase 7 (PK7), Plasmodium falciparum 3D7 (PF3D7_0213400) (Q7YTF7 1-343): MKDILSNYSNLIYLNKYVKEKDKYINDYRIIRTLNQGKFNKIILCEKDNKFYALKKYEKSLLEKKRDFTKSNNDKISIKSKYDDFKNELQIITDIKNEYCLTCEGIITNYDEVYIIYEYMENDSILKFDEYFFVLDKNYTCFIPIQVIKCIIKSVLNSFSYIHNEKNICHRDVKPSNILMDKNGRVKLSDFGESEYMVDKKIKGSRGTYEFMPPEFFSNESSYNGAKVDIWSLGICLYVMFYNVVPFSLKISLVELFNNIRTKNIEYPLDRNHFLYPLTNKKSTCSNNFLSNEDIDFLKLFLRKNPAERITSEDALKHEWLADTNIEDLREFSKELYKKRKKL
# [4] = target: Calcium-dependent protein kinase 4 (Plasmodium falciparum (isolate 3D7)) (UniProt Q8IBS5); test: PfCDPK4 kinase inhibitors, biochemical, TCAMS library (AID 1159588; cut-off not given, nearly all actives have IC50 up to about 0.91 µM); settings: recombinant PfCDPK4, Kinase-Glo ATP depletion luminescence
# Sequence of Calcium-dependent protein kinase 4 (Plasmodium falciparum (isolate 3D7)) (Q8IBS5 whole entry, looked up): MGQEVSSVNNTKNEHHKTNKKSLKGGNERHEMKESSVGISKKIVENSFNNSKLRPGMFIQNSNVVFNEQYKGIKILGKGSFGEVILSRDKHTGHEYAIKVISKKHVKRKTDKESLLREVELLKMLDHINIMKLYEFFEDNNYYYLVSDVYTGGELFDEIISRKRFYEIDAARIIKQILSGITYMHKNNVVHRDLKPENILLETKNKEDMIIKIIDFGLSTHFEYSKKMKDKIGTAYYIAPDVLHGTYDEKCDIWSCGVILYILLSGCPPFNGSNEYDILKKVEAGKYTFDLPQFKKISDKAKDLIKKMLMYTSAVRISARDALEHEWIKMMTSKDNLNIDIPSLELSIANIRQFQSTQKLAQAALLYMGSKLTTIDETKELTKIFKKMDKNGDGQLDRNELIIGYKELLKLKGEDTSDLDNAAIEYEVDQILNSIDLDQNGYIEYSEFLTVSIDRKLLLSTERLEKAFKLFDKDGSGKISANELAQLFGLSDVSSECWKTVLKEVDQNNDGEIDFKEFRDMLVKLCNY
# [5] = target: 6-phosphogluconate dehydrogenase, decarboxylating (Homo sapiens) (UniProt P52209); test: inhibition of human phosphogluconate dehydrogenase – biochemical, recombinant enzyme, NADPH absorbance, primary screen (AID 1159550;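 active means at least 20% inhibition of 6-phosphogluconate dehydrogenase activity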); settings: recombinant 6PGD, NADPH absorbance 341 nm; at 10 µM; stronger effect = higher value
# Sequence of 6-phosphogluconate dehydrogenase, decarboxylating (Homo sapiens) (P52209 whole entry, looked up): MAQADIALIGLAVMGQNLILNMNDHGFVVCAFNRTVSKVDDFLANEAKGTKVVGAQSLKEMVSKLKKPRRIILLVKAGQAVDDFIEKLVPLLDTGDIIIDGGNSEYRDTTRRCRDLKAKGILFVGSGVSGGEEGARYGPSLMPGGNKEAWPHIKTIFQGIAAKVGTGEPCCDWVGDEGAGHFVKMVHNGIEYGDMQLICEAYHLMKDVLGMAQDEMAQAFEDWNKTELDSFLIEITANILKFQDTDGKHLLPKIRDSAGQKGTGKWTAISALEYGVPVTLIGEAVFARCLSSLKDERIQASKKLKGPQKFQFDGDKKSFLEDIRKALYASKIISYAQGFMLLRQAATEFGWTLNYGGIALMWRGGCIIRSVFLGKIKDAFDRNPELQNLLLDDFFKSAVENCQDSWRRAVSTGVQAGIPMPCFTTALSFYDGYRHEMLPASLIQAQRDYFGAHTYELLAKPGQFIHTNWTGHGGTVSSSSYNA
# [6] = growth inhibition, single agent or in combination, cell-based, chromothripsis tumors, cisplatin or BGB combos (AID 1671449; in the data active means inhibition above about 80%;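 further: cells exposed for 96 hours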); settings: LFS_MB_P medulloblastoma cells
# [7] = growth inhibition, single agent and combos, cell-based, chromothripsis tumors, cisplatin or BGB combos (AID 1671450; in the data active means inhibition above about 80%;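 further: cells exposed to compound for four days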); settings: HDN33 neuroblastoma cells, stronger effect = higher value
# [8] = growth inhibition, single agents and combos, ICB984, cell-based, cisplatin or BGB combos, synergistic combos for chromothripsis tumors (AID 1671451); settings: ICB984 medulloblastoma cells, drug combinations, stronger effect = higher value;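 further: cells exposed for 96 hours before readout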
# [9] = growth inhibition, single agents and combos, LFS_MB_1R, cell-based, cisplatin or BGB combos, synergistic combos for chromothripsis tumors (AID 1671452; in the data active means inhibition above about 80%;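 further: cells exposed for 96 hours before readout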); settings: LFS_MB_1R medulloblastoma cells, stronger effect = higher value
# [10] = growth inhibition, single agents and combos, HTB85, cell-based, BGB or cisplatin IC20 combos, synergistic combos for chromothripsis tumors (AID 1671453; in the data active means inhibition above about 80%;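 further: cells exposed for 96 hours before readout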); settings: HTB85 osteosarcoma cells, drug combinations, stronger effect = higher value
# [11] = growth inhibition, single agents and combos, CRL2098, cell-based, BGB or cisplatin IC20 combos, synergistic combos for chromothripsis tumors (AID 1671454; in the data active means inhibition above about 80%;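 further: cells exposed for 96 h before readout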); settings: CRL2098 osteosarcoma cells, drug combinations, stronger effect = higher value
# [12] = growth inhibition, single agents and combos, HD-MB03, cell-based, BGB or cisplatin IC20 combos, synergistic combos for chromothripsis tumors (AID 1671455; in the data active means inhibition above about 83%); settings: HD-MB03 medulloblastoma cells, stronger effect = higher value
# [13] = growth inhibition, single agents and combos, UWB1.289, cell-based, BGB or cisplatin combos, synergistic combos for chromothripsis tumors (AID 1671456; in the data active means inhibition above about 80%;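 further: cells exposed to compound for four days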); settings: UWB1.289 ovarian carcinoma cells, stronger effect = higher value
# [14] = growth inhibition, single agents and combos, LFS_MB_2R, cell-based, cisplatin combos, synergistic combos for chromothripsis tumors (AID 1671457; in the data active means inhibition above about 80%;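 further: cells exposed to compound for four days before readout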); settings: LFS_MB_2R medulloblastoma cells, stronger effect = higher value
# [15] = growth inhibition, MDA-MB-436, cell-based, BGB or cisplatin combos, synergistic combos for chromothripsis tumors (AID 1671458); settings: MDA-MB-436 breast carcinoma growth inhibition, drug combinations, stronger effect = higher value;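 further: cells exposed for 96 hours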
# [16] = UWB1.289_BRCA1 ovarian cancer growth, cell-based, BGB or cisplatin combinations (AID 1671459; in the data active means inhibition above about 80%); settings: UWB1.289 BRCA1 ovarian carcinoma, drug combinations, stronger effect = higher value
# [17] = drug combination toxicity in non-malignant astrocytes – cell-based, BGB or cisplatin IC20 combos, cytotoxicity control for chromothriptic childhood tumor combination screen (AID 1671460; in the data active means inhibition above about 80%;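 further: cells exposed to compounds for 96 hours before viability readout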); settings: Human astrocytes, viability inhibition, drug combinations, at 0.5 µM, stronger effect = higher value
# [18] = BT084 cell growth, single and combined drugs, ICGC_MB145, cisplatin and BGB IC40 combos (AID 1671461; in the data active means inhibition above about 80%;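 further: cells exposed to drugs for 96 hours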); settings: BT084 medulloblastoma cells, drug combinations, stronger effect = higher value
# [19] = RCMB18 cell growth, single agent and combined, cisplatin and BGB IC40 combos (AID 1671462; in the data active means inhibition above about 80%;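 further: cells exposed to compound for four days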); settings: RCMB18 medulloblastoma cells, stronger effect = higher value
# [20] = CRL1545 cell growth, single agent and combined, cisplatin and BGB IC20 combos (AID 1671464; in the data active means inhibition above about 80%;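 further: cells exposed to compound for 96 hours before readout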); settings: CRL1545 osteosarcoma cells, stronger effect = higher value
# [21] = measured here: combination with BGB IC40, at 0.05 µM
# [22] = measured here: with BGB IC20 combination, at 0.5 µM
# [23] = measured here: with cisplatin IC20 combination, at 0.5 µM
# [24] = measured here: combination with cisplatin, at 0.5 µM
# [25] = measured here: combination with cisplatin, at 5 µM
compound,measurement,setting,value
CCC[C@H](C(=O)NCCc1cccc(OC)c1)N1C(=O)c2c(ccc(OC)c2OC)C1C(=O)Nc1c(C)cccc1C (some centres not stated),outcome,[1],inactive
same,outcome,[2],inactive
same,outcome,[3],inactive
same,outcome,[4],inactive
CCCCCC(C)C(C)c1cc(O)c2c(c1)OC(C)(C)C=C2c1cc[n+]([O-])cc1 (configuration not stated),outcome,[1],inactive
same,outcome,[2],inactive
same,outcome,[3],inactive
same,outcome,[4],inactive
O=[N+]([O-])c1cccc(-c2nc3ccc(C4=N[C@@H]5CCCC[C@@H]5N4)cc3[nH]2)c1,outcome,[1],inactive
same,outcome,[2],inactive
same,outcome,[3],inactive
same,outcome,[4],inactive
CN(C)c1cc(N/N=C/c2cc(Cl)ccc2O)nc(N(C)C)n1,outcome,[1],inactive
same,outcome,[2],inactive
same,outcome,[3],inactive
same,outcome,[4],inactive
COc1ccc(Nc2nc(N/N=C/c3cc(Cl)ccc3O)nc(Nc3ccccc3)n2)cc1,outcome,[1],inactive
same,outcome,[2],inactive
same,outcome,[3],inactive
same,outcome,[4],inactive
C/C(=N\O)C1=C(O)C(c2ccccc2)N(c2ccccc2)C1=O (configuration not stated),outcome,[1],inactive
same,outcome,[2],inactive
same,outcome,[3],inactive
same,outcome,[4],inactive
O=C(Cc1ccc[n+]([O-])c1)Nc1cccc(-c2cccc(-c3nc4ccc(F)cc4[nH]3)c2)c1,outcome,[1],inactive
same,outcome,[2],inactive
same,outcome,[3],inactive
same,outcome,[4],inactive
Nc1cc(/C=C/c2ccc(O)cc2)nc2ccccc12,outcome,[1],inactive
same,outcome,[2],inactive
same,outcome,[3],inactive
same,outcome,[4],inactive
O/N=C1\CCc2cc(-c3nc(-c4ccc(OCCN5CCCCC5)cc4)[nH]c3-c3ccncc3)ccc21,outcome,[1],inactive
same,outcome,[2],inactive
same,outcome,[3],inactive
same,outcome,[4],inactive
Nc1ccc(-c2nc3cc(C4=N[C@@H]5CCCC[C@@H]5N4)ccc3o2)cc1[N+](=O)[O-],outcome,[1],inactive
same,outcome,[2],inactive
same,outcome,[3],inactive
same,outcome,[4],inactive
Cc1cccc2[nH]c(-c3cccc(-c4cccc(NC(=O)Cc5ccc[n+]([O-])c5)c4)c3)nc12,outcome,[1],inactive
same,outcome,[2],inactive
same,outcome,[3],inactive
same,outcome,[4],inactive
CCOc1cc(/C=N/Nc2nc(C)cc(-n3nc(C)cc3C)n2)ccc1O,outcome,[1],inactive
same,outcome,[2],inactive
same,outcome,[3],inactive
same,outcome,[4],inactive
CCCC[C@H](C(=O)NCc1ccccc1C(F)(F)F)N1C(=O)CCC1C(=O)Nc1ccc([N+](=O)[O-])cc1 (some centres not stated),outcome,[1],inactive
same,outcome,[2],inactive
same,outcome,[3],inactive
same,outcome,[4],inactive
CO[C@H](C)[C@H](NC(=O)[C@@H](CC(C)C)[C@H](CCC(F)(F)F)N(O)C=O)C(=O)Nc1nccs1,outcome,[1],inactive
same,outcome,[2],inactive
same,outcome,[3],inactive
same,outcome,[4],inactive
COc1cc(/C=N/Nc2ccnc3cc(Cl)ccc23)ccc1O,outcome,[1],inactive
same,outcome,[2],inactive
same,outcome,[3],inactive
same,outcome,[4],inactive
O=[N+]([O-])c1ccc(Nc2nc(N/N=C/c3cc(Cl)cc(Cl)c3O)nc(Nc3ccccc3)n2)cc1,outcome,[1],inactive
same,outcome,[2],inactive
same,outcome,[3],inactive
same,outcome,[4],inactive
COc1ccc(Nc2nc(N/N=C/c3cc(Br)c(O)cc3O)nc(Nc3ccc([N+](=O)[O-])cc3)n2)cc1,outcome,[1],inactive
same,outcome,[2],inactive
same,outcome,[3],inactive
same,outcome,[4],inactive
O=[N+]([O-])c1ccc(-c2nc3ccc(C4=N[C@@H]5CCCC[C@@H]5N4)cc3[nH]2)cc1,outcome,[1],inactive
same,outcome,[2],inactive
same,outcome,[3],inactive
same,outcome,[4],inactive
CCC[C@@H]([C@H](CC1CCCCC1)C(=O)N[C@H](C(=O)Nc1ccccn1)[C@H](C)CC)N(O)C=O,outcome,[1],inactive
same,outcome,[2],inactive
same,outcome,[3],inactive
same,outcome,[4],inactive
CCCO[C@H](C(=O)OC)[C@H](CC1Cc2ccccc2C1)C(=O)NCCC1=CCCCC1,outcome,[1],inactive
same,outcome,[2],inactive
same,outcome,[3],inactive
same,outcome,[4],inactive
COc1ccc(C2=[N+]([O-])c3ccccc3C2=O)cc1,outcome,[1],inactive
same,outcome,[2],inactive
same,outcome,[3],inactive
same,outcome,[4],inactive
O=C(N/C=N/c1cc([N+](=O)[O-])c(-c2ccncc2)n1-c1ccccc1)c1cccc(O)c1,outcome,[1],inactive
same,outcome,[2],inactive
same,outcome,[3],inactive
same,outcome,[4],inactive
CC1(C(=O)O)CCC2(C)CCC3(C)C(=CC(=O)C4C5(C)CCC(OC(=O)CCC(=O)O)C(C)(C)C5CCC43C)C2C1 (configuration not stated),inhibition,[5],6.14% (inactive)
same,inhibition,"[6]; at 0.5 µM, stronger effect = higher value",-21.3% (inactive)
same,inhibition,"[6]; measured here: combination with BGB IC20, at 0.005 µM",-7.44%
same,inhibition,"[6]; measured here: combination with BGB IC40, at 0.005 µM",-24.5%
same,inhibition,[6]; [21],-6.64%
same,inhibition,"[6]; measured here: combination with cisplatin, at 0.5 µM, stronger effect = higher value",-25.4%
same,inhibition,"[6]; measured here: combination with cisplatin, at 5 µM, stronger effect = higher value",6.61%
same,inhibition,"[7]; BGB combo, at 5 µM",-10.4%
same,inhibition,[7]; at 0.5 µM,-10.5% (inactive)
same,inhibition,"[7]; cisplatin combo, at 5 µM",-11.2%
same,inhibition,[7]; [22],-1.57%
same,inhibition,[7]; [23],-3.76%
same,inhibition,"[7]; single agent, at 5 µM",0.047%
same,inhibition,"[8]; BGB IC20 combo, at 0.005 µM",-6.54%
same,inhibition,"[8]; BGB IC40 combo, at 0.005 µM",-25.3%
same,inhibition,"[8]; BGB IC40 combo, at 0.05 µM",3.64%
same,inhibition,[8]; at 0.5 µM,-16.5% (inactive)
same,inhibition,"[8]; cisplatin combo, at 0.05 µM",3.64%
same,inhibition,"[8]; cisplatin combo, at 0.5 µM",-24%
same,inhibition,"[8]; cisplatin combo, at 5 µM",-37.6%
same,inhibition,"[8]; measured here: 5 uM single agent, at 5 µM",-21.7%
same,inhibition,[9]; at 0.5 µM,-0.8% (inactive)
same,inhibition,[9]; [21],-15.6%
same,inhibition,[9]; [24],21.2%
same,inhibition,[9]; [25],-0.5%
same,inhibition,[10]; at 0.5 µM,-18% (inactive)
same,inhibition,"[10]; measured here: with BGB IC20, at 0.5 µM",-38.9%
same,inhibition,"[10]; measured here: with BGB IC20, at 5 µM",-13.2%
same,inhibition,"[10]; measured here: with cisplatin IC20, at 0.5 µM",-4%
same,inhibition,"[10]; measured here: with cisplatin IC20, at 5 µM",-11%
same,inhibition,"[10]; single agent, at 5 µM",-22.6%
same,inhibition,[11]; at 0.5 µM,-75% (inactive)
same,inhibition,"[11]; measured here: combination with BGB at IC20, at 0.5 µM",-54.3%
same,inhibition,"[11]; measured here: combination with cisplatin at IC20, at 0.5 µM",-113%
same,inhibition,[12]; at 0.5 µM,0.23% (inactive)
same,inhibition,"[12]; measured here: combo with BGB at IC20, at 0.5 µM",-6.04%
same,inhibition,"[12]; measured here: combo with cisplatin at IC20, at 0.5 µM",5.01%
same,inhibition,[13]; at 0.5 µM,-3.45% (inactive)
same,inhibition,"[13]; measured here: inhibition with BGB combination, at 0.05 µM",-24.1%
same,inhibition,"[13]; measured here: inhibition with cisplatin combination, at 0.05 µM",-15.6%
same,inhibition,[14]; at 0.5 µM,-24.3% (inactive)
same,inhibition,[14]; [24],-26.3%
same,inhibition,[14]; [25],-19.2%
same,inhibition,[15]; at 0.5 µM,-23.5% (inactive)
same,inhibition,"[15]; measured here: BGB combination, at 0.5 µM",-21%
same,inhibition,"[15]; measured here: BGB combination, at 5 µM",-30.2%
same,inhibition,"[15]; measured here: cisplatin combination, at 0.5 µM",-40.5%
same,inhibition,"[15]; measured here: cisplatin combination, at 5 µM",-24%
same,inhibition,"[16]; BGB combination, concentration series, at 5 µM",-13.7%
same,inhibition,[16]; at 0.5 µM,-12.8% (inactive)
same,inhibition,"[16]; cisplatin combination, concentration series, at 5 µM",3.23%
same,inhibition,[17],-10.9% (inactive)
same,inhibition,[17]; measured here: combo with BGB IC20,-14.8%
same,inhibition,[17]; measured here: combo with cisplatin IC20,-13.4%
same,inhibition,[18]; at 0.5 µM,-17.1% (inactive)
same,inhibition,"[18]; cisplatin combination, at 0.5 µM",5.31%
same,inhibition,"[18]; cisplatin combination, at 5 µM",-38.2%
same,inhibition,"[18]; measured here: BGB IC40 combination 0.05 uM, at 0.05 µM",-1.75%
same,inhibition,"[18]; single agent, at 5 µM",-40.2%
same,inhibition,[19]; at 0.5 µM,-19.6% (inactive)
same,inhibition,"[19]; cisplatin combo, at 5 µM",13.2%
same,inhibition,"[19]; measured here: BGB IC40 combination, at 0.05 µM",-21.9%
same,inhibition,[19]; [24],-3.15%
same,inhibition,"[19]; single agent, at 5 µM",-16.1%
same,inhibition,[20]; at 0.5 µM,-42.7% (inactive)
same,inhibition,[20]; [22],-46.3%
same,inhibition,[20]; [23],-40.9%
same,inhibition,"[20]; single agent, at 0.05 µM",5.52%
same,inhibition,"[20]; single agent, at 5 µM",7.12%
